Results filed as inconclusive are left out. More than one record can exist for a structure, and the calls need not agree. Calls of active or inactive are those of the source. Rule for the calls: active = hit-call score of the fitted dose curve at least 0.9, where 1 is the maximum; inconclusive = response in the unintended direction; inactive = score below 0.9.
Read-out: Cytochrome P450 2B6 (Homo sapiens) (UniProt P20813)
Experiment: CLD_CYP2B6_6hr: CellzDirect (CLD) Gene Expression Assay for xenobiotic metabolism (CYP2B6) at 6 hours (AID 2283677);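 note: actives raise CYP2B6 transcript above DMSO baseline so AC50 marks an inducer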
Method: CLD_6hr is a cell-based, multiplexed-readout assay that uses hepatocyte, a human liver primary cell, with measurements taken at 6 hours after chemical dosing in a 96-well plate.CLD_CYP2B6_6hr is one of 16 assay component(s) measured or calculated from the CLD_6hr assay. It is designed to make measurements of mRNA induction, a form of inducible reporter, as detected with chemiluminescence signals by Quantitative Nuclease Protection Assay (qNPA) technology.Data from the assay component CLD_CYP2B6_6hr was analyzed at the endpoint, CLD_CYP2B6_6hr, in the positive analysis fitting direction relative to DMSO as the negative control and baseline of activity. Using a type of inducible reporter, gain-of-signal activity can be used to understand changes in the reporter gene as they relate to the gene CYP2B6. Furthermore, this assay endpoint can be referred to as a primary readout. To generalize the intended target to other relatable targets, this assay endpoint is annotated to the cyp intended target family, where subfamily is xenobiotic metabolism.
Human hepatocyte cultures were treated daily for two consecutive days with fresh dosing solutions containing appropriate concentrations of the 320 ToxCast chemicals (chemical identities were blinded to CellzDirect and other ToxCast collaborators), vehicle control (0.2% DMSO), and positive control inducers as summarized in Table 1. Due to the large number of treatment groups and chemicals examined, the ToxCast chemicals were divided into two groups (spanning two independent cultures of hepatocytes from separate donor preparations (Hu778: ToxCast plates 1 and 2; Hu776: ToxCast plates 3 and 4). Each preparation of human hepatocyte cultures was treated with respective vehicle control, medium only control, set of six positive controls/reference chemicals for the five hepatic receptor pathways, and a subset of eight of the ToxCast chemicals (indoxacarb, pyrithiobac-sodium, norflurazon, cyhalofop-butyl, methomyl, thiram, acetochlor, and propiconazole). These replicate data, coupled with internal replicates designed within the blinded ToxCast chemical library, provided additional data to evaluate interindividual differences between hepatocyte preparations and their potential impact on chemical profiles.Cell morphology and integrity were evaluated using phase-contrast microscopy as an indicator of hepatocyte cell health (Tyson & Green, 1987). Cultures for each treatment group (i.e., media, vehicle [0.2% DMSO], positive control inducers [multiple concentrations], and the ToxCast chemicals [multiple concentrations]) were observed and cell morphology was assessed relative to vehicle control cultures at each harvest time point (0, 6, 24, or 48 h). […] Images were evaluated at the conclusion of the study to assess changes in cell integrity and account for the effects of chemical exposure on uncharacteristic changes in concentration-dependent gene expression profiles. The results from these determinations of apparent cytotoxicity were annotated (yes/no) alongside the corresponding qNPA data for reference.At the conclusion of each treatment period, hepatocyte cultures (96-well) were washed with 1 volume of HBSS, lysed by addition of 25 ul ArrayPlate lysis buffer (HTG, Tucson, AZ), and 70 ul/well of Denaturation Oil, denatured by incubation at 95C for 10 min, and frozen at approximately -70C until analysis by nuclease protection assay (qNPA) (Roberts et al., 2007). For qNPA analysis, cell lysates were thawed at 50C for approximately 30 min, qNPA probes were added, and samples were incubated at 95C for 10 min to begin the detection process by denaturing the target RNA, dissociating the duplexes and secondary structure hybridization. At the conclusion of the hybridization period, S1 nuclease reagent was added to each sample to digest all nonprotected nucleotides at 50C for 60-90 min. […]

SMILES | AC50 | outcome
CCOC(=O)NCCOc1ccc(Oc2ccccc2)cc1 | 3970 nM (active) | –
COC(=O)c1cccc(C)c1S(=O)(=O)NC(=O)Nc1nc(OCC(F)(F)F)nc(N(C)C)n1 | 8960 nM (active) | –
CCCCC(CC)CN1C(=O)C2C3C=CC(C3)C2C1=O (configuration not stated) | 4330 nM (active) | –
COC(=O)c1ccc(CNS(C)(=O)=O)cc1S(=O)(=O)NC(=O)Nc1nc(OC)cc(OC)n1 | – | inactive
CCOC(=O)C(C)Oc1ccc(Oc2nc3ccc(Cl)cc3o2)cc1 (configuration not stated) | – | inactive
COC(=O)c1ccccc1S(=O)(=O)NC(=O)Nc1nc(OC(F)F)cc(OC(F)F)n1 | – | inactive
COC(=O)CSc1cc(N=c2sc(=O)n3n2CCCC3)c(F)cc1Cl | 1820 nM (active) | –
CCN(Cc1c(F)cccc1Cl)c1c([N+](=O)[O-])cc(C(F)(F)F)cc1[N+](=O)[O-] | 419 nM (active) | –
c1ccc2[nH]c(-c3cscn3)nc2c1 | 10200 nM (active) | –
CCCCOC(=O)C(C)Oc1ccc(Oc2ccc(C(F)(F)F)cn2)cc1 (configuration not stated) | – | inactive
CCCN(CCC)C(=O)SCC | 165 nM (active) | inactive
CCCCCOC(=O)COc1cc(N2C(=O)C3=C(CCCC3)C2=O)c(F)cc1Cl | 20000 nM (active) | –
COC(=O)c1ccc(I)cc1S(=O)(=O)NC(=O)Nc1nc(C)nc(OC)n1 | 397 nM (active) | –
COc1nc(C)nc(NC(=O)NS(=O)(=O)c2ccccc2OCCCl)n1 | – | inactive
CCN(CC)C(=O)c1cccc(C)c1 | 2380 nM (active) | –
COC(=O)c1ccccc1C(=O)O | – | inactive
CCCN(CCC)c1c([N+](=O)[O-])cc(C(F)(F)F)c(N)c1[N+](=O)[O-] | 752 nM (active) | –
COC(=O)c1c(Cl)nn(C)c1S(=O)(=O)NC(=O)Nc1nc(OC)cc(OC)n1 | – | inactive

SMILES | AC50 | outcome
CCCCOC(=O)[C@@H](C)Oc1ccc(Oc2ccc(C(F)(F)F)cn2)cc1 | – | inactive
Oc1ccc(C(c2ccc(O)cc2)C(Cl)(Cl)Cl)cc1 | – | inactive
CCOC(=O)COc1cc(-n2ncc(C(F)(F)F)c(C)c2=O)c(F)cc1Cl | 2490 nM (active) | –
CC(C)(c1ccc(O)cc1)c1ccc(O)cc1 | 14200 nM (active) | –
C=CCOC(Cn1ccnc1)c1ccc(Cl)cc1Cl (configuration not stated) | 18.6 nM (active) | –
C#CCOC(=O)[C@@H](C)Oc1ccc(Oc2ncc(Cl)cc2F)cc1 | 0.426 nM (active) | –
CC1(C)C(C=C(Cl)Cl)C1C(=O)OCc1cccc(Oc2ccccc2)c1 (configuration not stated) | 83 nM (active) | –
CSC(=O)c1cccc2nnsc12 | – | inactive
CCCCCCC(C)OC(=O)COc1nc(F)c(Cl)c(N)c1Cl (configuration not stated) | – | inactive
S=C(S)NCCNC(=S)S.[Mn+2].[S-]C([S-])=NCCN=C([S-])[S-].[Zn+2] | 2550 nM (active) | –
CCOC(=O)C(C)Oc1ccc(Oc2cnc3cc(Cl)ccc3n2)cc1 (configuration not stated) | – | inactive
CCCCC(CC)COC(=O)c1ccccc1C(=O)O (configuration not stated) | 4360 nM (active) | –
CN(C)C(=O)Nc1ccc(Cl)c(Cl)c1 | 4600 nM (active) | –
CCC(C)OC(=O)N1CCCCC1CCO (configuration not stated) | – | inactive
CCCCOCCOCCOCc1cc2c(cc1CCC)OCO2 | 1270 nM (active) | –
CCSC(=O)N(CC(C)C)CC(C)C | 3550 nM (active) | –
CC(C)(C)[C@@H](O)[C@@H](Cc1ccc(Cl)cc1)n1cncn1 | 1730 nM (active) | –
c1ccc(Nc2ccccc2)cc1 | 9660 nM (active) | –
